Experimental data reported in PubChem BioAssay (NCATS).
Results filed as inconclusive are left out. Active and inactive are the calls of the source. Unless noted, the call rests on the fitted dose curve; in most records, active means well fitted curve in the direction sought with a large enough effect; inconclusive means small, poorly fitted or top-dose-only effect, or another doubt; inactive means no such curve, though single readings can be large; an effect the other way counts as inactive or inconclusive.

What was measured:
[1] = qHTS for differential inhibitors of proliferation of Plasmodium falciparum line 3D7 (AID 1876);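 further: parasite growth measured after three days of culture; 0% = vehicle wells and -100% = reference inhibitor wells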
[2] = qHTS for differential inhibitors of proliferation of Plasmodium falciparum line D10 (AID 1877);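 further: parasites grown with compound for 72 h before DNA staining; plate controls were vehicle wells for no effect and reference inhibitor wells for full effect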
[3] = qHTS for differential inhibitors of proliferation of Plasmodium falciparum line W2 (AID 1883); conditions: Potency: Plasmodium falciparum W2 proliferation inhibition;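 further: parasites grown with compound for 72 h before lysis and staining; 0% = vehicle wells and -100% = control inhibitor wells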
[4] = qHTS for differential inhibitors of proliferation of Plasmodium falciparum line HB3 (AID 1886); conditions: Potency: Plasmodium falciparum HB3 proliferation inhibition;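 further: parasites grown with compound for 72 h before SYBR Green readout; plate controls were vehicle for no effect and reference inhibitor for full effect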
[5] = qHTS Assay for Modulators of Human Peripheral Myelin Protein 22 (PMP22) Expression/Activity (AID 1967; active means well fitted curve in the direction sought with a large enough effect in the signal ratio; the % refers to the signal ratio;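 further: 0% = untreated cells and 100% end not stated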)
Outline: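 Quantitative HTS in a mouse Schwann cell line expressing dual click beetle luciferases: Pmp22 promoter (green) and control EF-alpha promoter (red). After 24h treatment, corrected green/red signal ratio gave %Activity relative to untreated cells.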

[6] = target: Ferritin light chain (Equus caballus) (UniProt P02791); assay: qHTS Validation Assay for Identification of Novel General Anesthetics (AID 2323); further: series mostly up to about 77 µM; on the % scale 0 is the no-effect control and ±100 the full control effect
Outline: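 Apoferritin from horse spleen (10 uM) was mixed with 1-aminoanthracene at 50% saturation in PBS, then compounds were added. After 10 min at room temperature, fluorescence was read (ex 380 nm, em 535 nm) and normalized to free-probe and complex controls.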

[7] = target: ATP-dependent DNA helicase Q1 (Homo sapiens) (UniProt P46063); assay: qHTS Validation Assay for Inhibitors of RecQ-Like Dna Helicase 1 (RECQ1) (AID 2353);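 further: plate controls were DMSO vehicle for no effect and enzyme-free control for full effect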
Outline: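 50 nM RECQ1T1 preincubated 15 min with compound in Tris pH 8.0 buffer with MgCl2, DTT, Tween-20 and 2.5 ug/ml poly(dI-dC); started with 200 nM TAMRA/BHQ-2 forked duplex and 2 mM ATP. Unwinding read as fluorescence (525/598 nm), two reads 2 h apart.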

[8] = target: RecQ-like DNA helicase BLM (Homo sapiens) (UniProt P54132); assay: qHTS Validation Assay for Inhibitors of Bloom's syndrome helicase (BLM) (AID 2364);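 further: plate controls were DMSO vehicle for no effect and enzyme-free control for full effect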
Outline: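 BLM 50 nM in 25 mM Tris-HCl pH 8.0, 5 mM NaCl, 2 mM MgCl2, 1 mM DTT, 0.01% Tween-20, 2.5 ug/ml poly(dI-dC); 15 min cpd preinc, RT. Start: 200 nM forked DNA + 2 mM ATP (final). TAMRA read, 2 reads 2 h apart.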

[9] = Validation screen for small molecules that induce DNA re-replication in MCF 10A normal breast cells (AID 463097); further: 0% is about no effect; nearly all actives have a fitted effect of over 60% in size
Outline: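 DNA re-replication was detected as a rise in nuclei with elevated Hoechst fluorescence after a 48 hr compound exposure of MCF 10A cells at 37 C.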

[10] = Quantitative high throughput screen for delayed death inhibitors of the malarial parasite plastid, 48 hour incubation (AID 488752); further: on the % scale 0 is the no-effect control and ±100 the full control effect; nearly all actives have a fitted effect of over 65% in size
Outline: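 Erythrocytes infected with P. falciparum carrying an integrated firefly luciferase reporter (2% hematocrit, 0.1% parasitemia final) were exposed to compounds in RPMI 1640/0.5% Albumax for 48 h at 37 C, 5% CO2. Growth inhibition was scored as reduced luminescence.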

[11] = target: M-phase phosphoprotein 8 (Homo sapiens) (UniProt Q99549); assay: qHTS Validation Assay for Inhibitors for MPP8 Chromodomain Interactions with Methylated Histone Tails (AID 488949); further: potency means the concentration at half of the fitted maximal effect; nearly all actives have a fitted effect of over 55% in size
Outline: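 Disruption of the preformed MPP8–trimethyl-H3K9 peptide complex (both 50 nM, 30 min, RT) is measured after 30 min compound exposure, using AlphaScreen proximity beads; aurintricarboxylic acid titration serves as plate control.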

[12] = target: Transient receptor potential cation channel subfamily V member 1 (Homo sapiens) (UniProt Q8NER1); assay: HTS Assay for Compounds that Act as Enhancers of the Vanilloid Receptor 1 (AID 488979); further: 0% is about no effect
Outline: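 TRPV1-expressing cells loaded with Fluo-8 calcium dye; compounds added and calcium influx read kinetically for 3 min (agonist phase), then capsaicin at EC20 added and read 2 min more for enhancement. Fluorescence ex 480/em 520 nm.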

[13] = target: Thyrotropin receptor (Homo sapiens) (UniProt P16473); assay: qHTS Assay for Antagonists of the Thyroid Stimulating Hormone Receptor (AID 488980); further: series mostly up to about 58 µM; 0% is about no effect
Outline: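 Cells expressing human TSHR (HEK293) are dispensed in HBSS/HEPES containing 70 uM RO 20-1724, compound is added, then TSH at EC80 (4 nM final). Antibody in lysis buffer follows, 30 minutes at room temperature before HTRF detection.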

[14] = target: Thyrotropin-releasing hormone receptor (Homo sapiens) (UniProt P34981); assay: qHTS for Small Molecule Agonists and Allosteric Enhancers of Human TRH Receptor: Validation Screen for Agonists (AID 493127;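 active means calcium activation more than 3 SD above the typical response in the agonist read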;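 further: intracellular calcium rise by fluo-8 fluorescence before TRH EC20 addition; 0% is about no effect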); conditions: TRH receptor agonist cell assay; at 2 µM; stronger effect = higher value
Outline: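 TRHR-expressing cells were plated overnight in serum-containing medium, then loaded with fluo-8 calcium dye at room temperature for 30 min–1.5 h. After a 10 s baseline, compound was pin-transferred and calcium fluorescence (ex 480/em 530) read kinetically for agonist response.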

[15] = target: Galactokinase (Homo sapiens) (UniProt P51570); assay: qHTS Validation Assay for Inhibitors of Human Galactokinase (GALK) (AID 493189); further: 0% is about no effect
Outline: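 Compounds were pin-transferred into ATP buffer, then GALK-galactose mix was added (final 5 nM enzyme, 100 uM galactose, 35 uM ATP). After 1 h at room temperature, remaining ATP was measured luminescently.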

[16] = Validation screen for small molecules that induce DNA re-replication in SW480 colon adenocarcinoma cells (AID 504364); further: 0% is about no effect
Outline: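 SW480 cells seeded at 250 per well were exposed to compound or DMSO for 48 hr at 37 C, 5% CO2, then stained with Hoechst for 40 min. DNA content per nucleus was imaged (405 nm ex, 500-530 nm em).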

[17] = target: DNA dC->dU-editing enzyme APOBEC-3G (Homo sapiens) (UniProt Q9HC16); assay: qHTS for inhibitors of Vif-A3G interactions: Validation (AID 588379); further: 0% is about no effect
Outline: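 HeLa cells stably expressing Vif and A3G-eYFP, 700 cells/well, incubated overnight at 37 deg C, then exposed to compound overnight at 37 deg C. Inhibition of Vif-mediated degradation read as increased yellow fluorescence (Ex 488/Em 500-530) by laser-scanning cytometry.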

[18] = tested on: Zika virus NS2B-NS3 protease; assay: Primary screen GU AMC qHTS for Zika virus inhibitors (AID 1347154);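 further: 0% = no-inhibitor control and -100% = no-enzyme control; nearly all actives have a fitted effect of over 70% in size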
Outline: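 Unlinked Zika NS2B hydrophilic domain/NS3 protease domain noncovalent complex (25 nM final) in 10 mM Tris-HCl pH 8.0, 0.01% Tween 20, with AMC peptide substrate. Fluorescence (ex 340, em 450 nm) change over 15 min, room temperature; percent inhibition fitted to 4-parameter Hill equation.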

[19] = Primary qHTS for small molecule stabilizers of the endoplasmic reticulum resident proteome: Secreted ER Calcium Modulated Protein (SERCaMP) assay (AID 1508630); further: on the % scale 0 is the no-effect control and ±100 the full control effect
Outline: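 GLuc-SERCaMP-expressing SH-SY5Y cells, pretreated 16 h with compound, are challenged with thapsigargin to empty ER calcium stores; after 4 h, coelenterazine is added directly to the medium and luminescence is imaged.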

Chain of RecQ-like DNA helicase BLM (Homo sapiens) (P54132 whole entry, looked up): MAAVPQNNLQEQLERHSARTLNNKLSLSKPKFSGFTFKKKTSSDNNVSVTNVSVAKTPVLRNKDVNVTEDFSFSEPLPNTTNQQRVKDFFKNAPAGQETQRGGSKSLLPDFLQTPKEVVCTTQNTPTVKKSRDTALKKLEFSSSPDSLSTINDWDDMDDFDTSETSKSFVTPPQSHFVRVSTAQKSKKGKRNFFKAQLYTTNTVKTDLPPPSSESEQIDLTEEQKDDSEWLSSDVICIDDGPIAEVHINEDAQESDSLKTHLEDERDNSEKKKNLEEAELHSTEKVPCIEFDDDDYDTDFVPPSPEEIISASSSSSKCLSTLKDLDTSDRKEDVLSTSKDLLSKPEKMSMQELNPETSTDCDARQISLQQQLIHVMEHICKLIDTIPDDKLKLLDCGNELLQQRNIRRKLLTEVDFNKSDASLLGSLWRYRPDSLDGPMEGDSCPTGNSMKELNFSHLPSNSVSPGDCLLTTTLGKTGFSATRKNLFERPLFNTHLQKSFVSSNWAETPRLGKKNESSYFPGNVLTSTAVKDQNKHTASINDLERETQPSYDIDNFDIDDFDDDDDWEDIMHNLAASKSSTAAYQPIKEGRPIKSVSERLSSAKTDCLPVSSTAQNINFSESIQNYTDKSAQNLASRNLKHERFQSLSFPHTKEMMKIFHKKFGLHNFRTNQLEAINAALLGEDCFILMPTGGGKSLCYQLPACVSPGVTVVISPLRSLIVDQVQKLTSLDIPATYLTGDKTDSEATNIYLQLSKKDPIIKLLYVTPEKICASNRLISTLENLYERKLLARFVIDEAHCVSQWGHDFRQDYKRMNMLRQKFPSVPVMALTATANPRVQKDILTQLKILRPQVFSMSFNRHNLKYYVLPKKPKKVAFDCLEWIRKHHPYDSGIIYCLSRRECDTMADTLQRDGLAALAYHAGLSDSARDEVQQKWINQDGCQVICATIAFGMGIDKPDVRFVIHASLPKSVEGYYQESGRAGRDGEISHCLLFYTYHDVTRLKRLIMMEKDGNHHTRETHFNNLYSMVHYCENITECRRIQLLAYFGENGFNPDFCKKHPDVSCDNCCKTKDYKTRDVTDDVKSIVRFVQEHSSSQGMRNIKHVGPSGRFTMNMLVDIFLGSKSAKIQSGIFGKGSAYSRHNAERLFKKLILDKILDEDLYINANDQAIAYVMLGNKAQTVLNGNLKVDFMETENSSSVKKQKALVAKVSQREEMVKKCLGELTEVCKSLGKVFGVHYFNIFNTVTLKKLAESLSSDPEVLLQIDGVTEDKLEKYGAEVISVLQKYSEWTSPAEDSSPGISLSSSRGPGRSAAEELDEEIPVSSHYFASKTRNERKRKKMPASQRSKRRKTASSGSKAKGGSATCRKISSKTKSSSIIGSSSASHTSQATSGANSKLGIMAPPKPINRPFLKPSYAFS
Chain of DNA dC->dU-editing enzyme APOBEC-3G (Homo sapiens) (Q9HC16 whole entry, looked up): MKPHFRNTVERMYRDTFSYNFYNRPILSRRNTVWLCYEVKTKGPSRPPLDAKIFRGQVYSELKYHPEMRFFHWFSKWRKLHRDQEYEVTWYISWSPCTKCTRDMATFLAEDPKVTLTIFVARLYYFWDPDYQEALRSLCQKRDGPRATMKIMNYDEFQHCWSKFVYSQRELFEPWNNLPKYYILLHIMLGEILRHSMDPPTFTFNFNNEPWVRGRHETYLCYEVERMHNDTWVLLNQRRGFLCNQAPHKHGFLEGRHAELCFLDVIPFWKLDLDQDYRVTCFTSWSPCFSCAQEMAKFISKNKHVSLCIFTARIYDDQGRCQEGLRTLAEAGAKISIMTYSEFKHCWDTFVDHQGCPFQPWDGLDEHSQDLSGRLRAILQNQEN
Chain of M-phase phosphoprotein 8 (Homo sapiens) (Q99549 whole entry, looked up): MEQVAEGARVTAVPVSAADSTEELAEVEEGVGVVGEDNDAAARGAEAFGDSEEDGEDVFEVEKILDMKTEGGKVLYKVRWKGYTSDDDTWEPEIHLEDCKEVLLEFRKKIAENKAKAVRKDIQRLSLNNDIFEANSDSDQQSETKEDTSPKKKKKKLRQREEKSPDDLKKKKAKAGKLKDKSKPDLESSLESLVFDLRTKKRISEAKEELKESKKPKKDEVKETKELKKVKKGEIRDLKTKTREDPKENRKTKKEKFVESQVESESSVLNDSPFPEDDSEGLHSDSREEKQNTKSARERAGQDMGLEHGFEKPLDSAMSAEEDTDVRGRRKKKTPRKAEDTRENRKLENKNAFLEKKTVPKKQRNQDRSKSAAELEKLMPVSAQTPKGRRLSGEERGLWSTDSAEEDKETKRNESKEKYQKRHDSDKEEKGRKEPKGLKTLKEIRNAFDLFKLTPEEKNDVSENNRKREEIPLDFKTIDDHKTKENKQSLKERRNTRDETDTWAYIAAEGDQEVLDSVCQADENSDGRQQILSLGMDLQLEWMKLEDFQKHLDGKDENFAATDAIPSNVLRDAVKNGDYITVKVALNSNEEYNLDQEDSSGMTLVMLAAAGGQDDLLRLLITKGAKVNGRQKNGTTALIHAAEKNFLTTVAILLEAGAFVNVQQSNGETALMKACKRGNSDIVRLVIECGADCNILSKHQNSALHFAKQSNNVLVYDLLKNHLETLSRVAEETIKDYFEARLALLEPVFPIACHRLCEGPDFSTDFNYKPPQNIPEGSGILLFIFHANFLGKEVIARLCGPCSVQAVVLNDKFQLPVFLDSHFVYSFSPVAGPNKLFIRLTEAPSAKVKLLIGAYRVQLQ
Chain of ATP-dependent DNA helicase Q1 (Homo sapiens) (P46063 whole entry, looked up): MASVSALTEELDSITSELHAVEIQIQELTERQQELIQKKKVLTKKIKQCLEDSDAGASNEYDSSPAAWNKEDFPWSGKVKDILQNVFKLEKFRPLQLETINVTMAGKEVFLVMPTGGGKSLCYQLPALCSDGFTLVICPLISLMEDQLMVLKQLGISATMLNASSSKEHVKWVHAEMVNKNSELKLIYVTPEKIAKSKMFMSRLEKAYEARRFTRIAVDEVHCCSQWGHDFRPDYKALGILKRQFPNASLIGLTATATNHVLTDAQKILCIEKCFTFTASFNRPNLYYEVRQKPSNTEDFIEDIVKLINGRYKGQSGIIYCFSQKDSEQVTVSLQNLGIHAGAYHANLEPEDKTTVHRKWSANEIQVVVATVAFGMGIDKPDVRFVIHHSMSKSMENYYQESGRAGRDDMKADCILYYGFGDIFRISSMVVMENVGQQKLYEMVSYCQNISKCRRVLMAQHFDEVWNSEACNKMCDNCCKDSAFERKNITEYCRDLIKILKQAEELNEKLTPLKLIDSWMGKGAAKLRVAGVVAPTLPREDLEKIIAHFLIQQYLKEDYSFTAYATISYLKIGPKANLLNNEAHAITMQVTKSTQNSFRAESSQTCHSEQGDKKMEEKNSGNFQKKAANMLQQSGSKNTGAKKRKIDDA
Chain of Thyrotropin-releasing hormone receptor (Homo sapiens) (P34981 whole entry, looked up): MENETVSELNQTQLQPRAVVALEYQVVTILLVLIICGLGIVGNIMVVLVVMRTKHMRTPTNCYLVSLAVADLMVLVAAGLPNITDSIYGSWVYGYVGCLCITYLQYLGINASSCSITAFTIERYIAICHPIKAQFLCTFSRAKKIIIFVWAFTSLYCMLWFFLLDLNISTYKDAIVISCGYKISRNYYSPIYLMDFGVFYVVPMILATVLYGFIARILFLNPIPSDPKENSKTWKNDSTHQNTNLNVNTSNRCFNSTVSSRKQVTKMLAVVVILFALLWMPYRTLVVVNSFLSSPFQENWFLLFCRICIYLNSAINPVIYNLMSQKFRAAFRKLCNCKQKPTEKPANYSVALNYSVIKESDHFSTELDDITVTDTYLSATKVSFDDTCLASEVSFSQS
Chain of Galactokinase (Homo sapiens) (P51570 whole entry, looked up): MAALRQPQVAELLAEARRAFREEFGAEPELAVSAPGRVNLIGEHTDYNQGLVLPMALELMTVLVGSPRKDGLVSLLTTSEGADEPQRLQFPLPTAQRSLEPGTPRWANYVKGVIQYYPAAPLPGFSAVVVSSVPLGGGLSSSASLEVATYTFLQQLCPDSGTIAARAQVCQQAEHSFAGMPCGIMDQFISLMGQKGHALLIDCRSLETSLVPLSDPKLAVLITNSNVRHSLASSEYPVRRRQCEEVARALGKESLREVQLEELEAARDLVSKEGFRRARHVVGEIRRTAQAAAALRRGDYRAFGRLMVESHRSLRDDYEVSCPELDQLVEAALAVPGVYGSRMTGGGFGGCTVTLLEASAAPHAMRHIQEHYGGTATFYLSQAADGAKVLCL
Chain of Thyrotropin receptor (Homo sapiens) (P16473 whole entry, looked up): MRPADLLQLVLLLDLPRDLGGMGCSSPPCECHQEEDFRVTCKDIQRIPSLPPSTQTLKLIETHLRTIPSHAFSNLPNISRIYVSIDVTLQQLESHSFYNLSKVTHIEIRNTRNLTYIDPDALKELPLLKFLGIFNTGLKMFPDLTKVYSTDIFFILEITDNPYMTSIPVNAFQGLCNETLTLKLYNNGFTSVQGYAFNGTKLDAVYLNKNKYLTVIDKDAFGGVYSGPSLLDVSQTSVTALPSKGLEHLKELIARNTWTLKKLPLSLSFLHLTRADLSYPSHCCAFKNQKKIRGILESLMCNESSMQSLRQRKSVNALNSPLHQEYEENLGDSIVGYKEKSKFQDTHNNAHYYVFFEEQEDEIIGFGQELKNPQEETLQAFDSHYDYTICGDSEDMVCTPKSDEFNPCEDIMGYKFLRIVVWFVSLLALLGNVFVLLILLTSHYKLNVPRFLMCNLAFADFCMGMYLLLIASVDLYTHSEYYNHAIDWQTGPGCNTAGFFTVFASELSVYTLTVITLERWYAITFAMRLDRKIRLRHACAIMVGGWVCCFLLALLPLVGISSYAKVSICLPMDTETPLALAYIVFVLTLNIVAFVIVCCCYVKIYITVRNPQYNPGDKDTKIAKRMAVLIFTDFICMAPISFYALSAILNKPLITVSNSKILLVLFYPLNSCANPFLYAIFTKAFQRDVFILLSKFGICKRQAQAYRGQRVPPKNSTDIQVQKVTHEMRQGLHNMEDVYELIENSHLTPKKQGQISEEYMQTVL
Chain of Ferritin light chain (Equus caballus) (P02791 2-175 limits assumed): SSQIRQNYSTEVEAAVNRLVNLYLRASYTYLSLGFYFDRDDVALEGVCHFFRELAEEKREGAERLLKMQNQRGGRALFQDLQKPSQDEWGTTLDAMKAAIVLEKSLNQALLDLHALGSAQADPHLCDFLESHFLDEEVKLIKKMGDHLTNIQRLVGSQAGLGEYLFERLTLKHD

CN(C)CCCCSC(=N)N
inactive: Potency [1] | Potency [2] | Potency [3] | Potency [4] | outcome [5] | outcome [6] | Potency [7] | Potency [8] | Potency [9] | Potency [10] | outcome [12] | outcome [13] | activation [14] 1.19% | outcome [15] | outcome [16] | Potency [17] | Potency [18] | Potency [19]
active: Potency [11] 50.1 µM
